According to PubChem BioAssay:
Values joined by “and” are separate entries in the source; they are usually repeats but may differ in a detail not shown here. Equal entries are not always repeated. Values without a mark were called inactive. The list shows a part of the results. Active and inactive are the calls of the source. Cut-off read from the data, not from the text of the source, unless noted: active = inhibition above about 30%; inactive = the rest.

Legend:
[1] = target: Nuclear receptor coactivator 3 (Homo sapiens) (UniProt Q9Y6Q9); assay: SRC3 coactivator transcriptional activity inhibitors, confirmation, cell-based, luminescence, quadruplicate (AID 588792;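 active = mean inhibition over 43.08%, the solvent-only control mean plus 3 SD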;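 note: 0% = DMSO treated cells and 100% = gossypol at 36 µM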); conditions: HEK293 GAL4-SRC3 luciferase reporter, at 3.6 µM, hits give high values
[2] = system: transactivating tegument protein VP16 (Human herpesvirus 1), Gal4-VP16 luciferase reporter; assay: VP16 transactivation inhibitors, counter-screen for SRC3 inhibitor project, cell-based, luminescence, high throughput (AID 588794); conditions: mammalian cells, VP16-driven luciferase reporter luminescence; at 3.6 µM; hits give high values
[3] = system: transactivating tegument protein VP16 (Human herpesvirus 1); assay: VP16 transactivation reporter inhibitors, counter-screen for SRC2 inhibitor project, cell-based, luminescence, single concentration (AID 652007; in the data active = inhibition above about 36%); conditions: cell-based VP16 transactivation luciferase reporter, at 8.9 µM, hits give high values
[4] = target: Nuclear receptor coactivator 2 (Homo sapiens) (UniProt Q15596); assay: SRC2 coactivator transcriptional activity inhibitors, confirmation, cell-based, luminescence, HEK293, triplicate (AID 652008;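 active = mean inhibition above 46.5%, the solvent-only control mean plus 3 SD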;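 note: 0% = DMSO-treated cells and 100% = Gossypol at 36 µM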); conditions: HEK293 GAL4-SRC2 luciferase reporter, at 8.9 µM, hits give high values
[5] = StAR promoter reporter inhibitors, counter-screen for LRH-1 inverse agonist project, cell-based, luminescence, high throughput (AID 651611; in the data active = inhibition above about 28%); conditions: StAR promoter luciferase reporter counterscreen, at 3.6 µM, hits give high values
[6] = target: Nuclear receptor subfamily 5 group A member 2 (Homo sapiens) (UniProt O00482); assay: LRH-1 (NR5A2) inverse agonists, retest, confirmation, cell-based, luminescence (AID 651613; in the data active = inhibition above about 42%;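 note: HEK293T cells co-transfected with LRH-1 and StAR promoter luciferase reporter; 0% = vehicle wells and 100% = parental cells lacking receptor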); conditions: cell-based LRH-1 luciferase reporter, inverse agonism; at 3.6 µM; hits give high values
[7] = target: Steroidogenic factor 1 (Homo sapiens) (UniProt Q13285); assay: SF1 (NR5A1) inverse agonists, counter-screen for LRH-1 inverse agonist project, cell-based, luminescence, high throughput (AID 651614; in the data active = inhibition above about 44%;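 note: cells cotransfected with StAR promoter reporter and SF1 expression vector; 0% = vehicle on cells with receptor and 100% = vehicle on cells lacking receptor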); conditions: cell-based SF1 luciferase reporter, at 3.6 µM, hits give high values
[8] = VP16 transactivation reporter inhibitors, counter-screen for LRH-1 inverse agonist project, cell-based, luminescence, high throughput (AID 651615; in the data active = inhibition above about 33%); conditions: Gal4-VP16 luciferase reporter cells, at 3.6 µM, hits give high values
[9] = target: Galanin receptor type 2 (Homo sapiens) (UniProt O43603); assay: GALR2 antagonists, retest of hits, confirmation, cell-based (AID 866; in the data active = inhibition above about 27%;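 note: cells stimulated with galanin at about its EC80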); conditions: GALR2-expressing cells, antagonist mode, at 4 µM, hits give high values
[10] = inhibitors of NFAT-driven beta-lactamase reporter, confirmation, counter-screen for GALR2 antagonist project, CHO NFAT-bla cells, FRET readout (AID 867;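 active = inhibition above the mean inhibition across tested compounds plus 3 SD, cut at about 27% in these data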;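 note: 0% = 500 nM thapsigargin stimulated wells and 100% = unstimulated BSA only wells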); conditions: thapsigargin-stimulated, at 4.2 µM, hits give high values
[11] = target: Nuclear receptor coactivator 1 (Homo sapiens) (UniProt Q15788); assay: SRC1 coactivator transcriptional activity inhibitors, confirmation, cell-based, luminescence, quadruplicate (AID 588820;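 active = mean inhibition above 46.68%, the untreated control wells mean plus 3 SD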;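 note: 0% = DMSO wells and 100% = gossypol 36 µM treated wells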); conditions: HEK293 GAL4-SRC1 luciferase reporter, at 3.6 µM, hits give high values
[12] = VP16 transactivation inhibitors, counter-screen for SRC1 inhibitor project, cell-based, luminescence, high throughput (AID 588824; in the data active = inhibition above about 25%); conditions: cell-based VP16 transactivation luciferase luminescence; at 3.6 µM; hits give high values
[13] = Gal4-VP16 luciferase reporter inhibitors, counter-screen for COUP-TFII antagonist project, cell-based, luminescence, HEK293 (AID 687007; in the data active = inhibition above about 13%); conditions: at 8.5 µM, hits give high values
[14] = target: COUP transcription factor 2 (Homo sapiens) (UniProt P24468); assay: NR2F2 transcriptional activity inhibitors, confirmation, cell-based, luciferase reporter, HEK293, triplicate (AID 687008;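 active = mean inhibition over three repeats above a set limit taken from the earlier primary screen, cut at about 38% in these data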;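 note: 100% = cells given the luciferase reporter alone without the COUP-TF2 vector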); conditions: HEK293 NGFI-A luciferase reporter, luminescence; at 8.5 µM; hits give high values

Chain of Nuclear receptor coactivator 3 (Homo sapiens) (Q9Y6Q9 whole entry, looked up, the tested form may be a part): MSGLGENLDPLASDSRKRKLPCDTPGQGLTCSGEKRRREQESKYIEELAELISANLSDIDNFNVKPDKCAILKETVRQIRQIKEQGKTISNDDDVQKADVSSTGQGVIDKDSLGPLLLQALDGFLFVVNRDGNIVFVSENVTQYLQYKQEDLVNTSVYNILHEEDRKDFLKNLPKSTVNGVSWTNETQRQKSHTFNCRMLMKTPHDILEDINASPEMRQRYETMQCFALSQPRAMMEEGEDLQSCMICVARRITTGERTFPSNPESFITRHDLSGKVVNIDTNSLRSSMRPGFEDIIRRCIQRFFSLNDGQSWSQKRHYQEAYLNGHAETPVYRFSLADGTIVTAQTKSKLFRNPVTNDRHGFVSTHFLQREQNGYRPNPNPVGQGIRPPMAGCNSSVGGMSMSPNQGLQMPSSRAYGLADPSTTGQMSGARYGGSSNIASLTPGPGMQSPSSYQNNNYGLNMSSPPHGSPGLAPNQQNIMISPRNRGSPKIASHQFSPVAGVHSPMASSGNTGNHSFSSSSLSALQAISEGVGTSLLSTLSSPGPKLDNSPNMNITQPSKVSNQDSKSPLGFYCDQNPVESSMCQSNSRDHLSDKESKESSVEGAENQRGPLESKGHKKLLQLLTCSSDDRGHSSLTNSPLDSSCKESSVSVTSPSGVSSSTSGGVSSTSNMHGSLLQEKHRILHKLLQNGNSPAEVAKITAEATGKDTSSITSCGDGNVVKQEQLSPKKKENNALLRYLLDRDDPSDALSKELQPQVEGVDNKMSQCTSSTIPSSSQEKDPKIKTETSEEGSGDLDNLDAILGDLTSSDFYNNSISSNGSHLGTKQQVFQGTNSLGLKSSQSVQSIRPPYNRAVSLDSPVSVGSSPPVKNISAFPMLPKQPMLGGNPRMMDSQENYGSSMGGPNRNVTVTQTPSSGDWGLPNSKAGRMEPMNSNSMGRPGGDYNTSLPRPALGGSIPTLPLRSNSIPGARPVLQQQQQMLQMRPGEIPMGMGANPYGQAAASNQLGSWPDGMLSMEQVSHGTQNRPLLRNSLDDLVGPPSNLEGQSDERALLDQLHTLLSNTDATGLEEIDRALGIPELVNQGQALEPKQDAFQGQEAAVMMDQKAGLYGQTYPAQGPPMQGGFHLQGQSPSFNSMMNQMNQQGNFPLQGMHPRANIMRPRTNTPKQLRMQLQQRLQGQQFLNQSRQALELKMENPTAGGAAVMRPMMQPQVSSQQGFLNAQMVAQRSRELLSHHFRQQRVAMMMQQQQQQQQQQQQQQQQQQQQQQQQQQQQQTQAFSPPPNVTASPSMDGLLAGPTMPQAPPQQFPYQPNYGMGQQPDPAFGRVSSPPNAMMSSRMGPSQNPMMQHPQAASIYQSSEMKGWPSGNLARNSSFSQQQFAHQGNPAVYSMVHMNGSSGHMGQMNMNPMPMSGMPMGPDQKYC
Chain of Nuclear receptor coactivator 1 (Homo sapiens) (Q15788 whole entry, looked up, the tested form may be a part): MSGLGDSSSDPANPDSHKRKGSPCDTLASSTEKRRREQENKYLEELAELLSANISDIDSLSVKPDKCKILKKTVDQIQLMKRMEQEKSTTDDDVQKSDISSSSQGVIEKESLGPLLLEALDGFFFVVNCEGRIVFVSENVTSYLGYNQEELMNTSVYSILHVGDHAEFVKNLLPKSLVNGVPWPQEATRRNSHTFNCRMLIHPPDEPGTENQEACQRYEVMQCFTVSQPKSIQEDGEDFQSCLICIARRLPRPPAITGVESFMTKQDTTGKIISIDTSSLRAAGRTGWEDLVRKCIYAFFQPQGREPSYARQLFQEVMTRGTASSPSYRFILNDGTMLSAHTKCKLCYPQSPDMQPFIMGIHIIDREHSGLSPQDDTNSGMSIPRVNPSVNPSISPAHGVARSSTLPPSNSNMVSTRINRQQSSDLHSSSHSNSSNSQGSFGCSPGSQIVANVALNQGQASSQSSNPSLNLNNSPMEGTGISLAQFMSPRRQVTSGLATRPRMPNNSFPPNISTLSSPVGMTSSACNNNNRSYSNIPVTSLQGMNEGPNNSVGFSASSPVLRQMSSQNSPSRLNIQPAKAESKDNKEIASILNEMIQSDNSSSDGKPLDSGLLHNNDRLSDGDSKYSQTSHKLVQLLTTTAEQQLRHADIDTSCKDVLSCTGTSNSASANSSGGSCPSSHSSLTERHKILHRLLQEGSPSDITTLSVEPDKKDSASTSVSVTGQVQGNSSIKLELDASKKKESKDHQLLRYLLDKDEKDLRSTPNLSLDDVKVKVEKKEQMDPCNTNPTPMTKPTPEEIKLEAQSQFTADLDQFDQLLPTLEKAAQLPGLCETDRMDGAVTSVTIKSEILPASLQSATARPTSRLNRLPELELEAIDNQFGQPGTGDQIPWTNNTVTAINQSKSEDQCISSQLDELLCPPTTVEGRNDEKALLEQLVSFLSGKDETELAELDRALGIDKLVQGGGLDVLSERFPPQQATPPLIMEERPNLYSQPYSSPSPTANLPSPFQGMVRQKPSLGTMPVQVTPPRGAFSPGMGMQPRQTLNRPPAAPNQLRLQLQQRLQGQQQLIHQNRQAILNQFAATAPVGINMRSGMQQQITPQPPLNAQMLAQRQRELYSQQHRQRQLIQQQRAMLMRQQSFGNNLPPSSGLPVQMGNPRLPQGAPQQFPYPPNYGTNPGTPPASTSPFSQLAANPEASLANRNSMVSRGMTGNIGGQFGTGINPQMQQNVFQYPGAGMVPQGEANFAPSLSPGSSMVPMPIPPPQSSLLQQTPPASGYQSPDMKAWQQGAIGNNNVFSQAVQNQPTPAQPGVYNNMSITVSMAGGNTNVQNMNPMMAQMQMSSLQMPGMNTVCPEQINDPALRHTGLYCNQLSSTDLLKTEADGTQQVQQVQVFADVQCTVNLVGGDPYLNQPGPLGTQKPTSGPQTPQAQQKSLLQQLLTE
Chain of Nuclear receptor coactivator 2 (Homo sapiens) (Q15596 whole entry, looked up, the tested form may be a part): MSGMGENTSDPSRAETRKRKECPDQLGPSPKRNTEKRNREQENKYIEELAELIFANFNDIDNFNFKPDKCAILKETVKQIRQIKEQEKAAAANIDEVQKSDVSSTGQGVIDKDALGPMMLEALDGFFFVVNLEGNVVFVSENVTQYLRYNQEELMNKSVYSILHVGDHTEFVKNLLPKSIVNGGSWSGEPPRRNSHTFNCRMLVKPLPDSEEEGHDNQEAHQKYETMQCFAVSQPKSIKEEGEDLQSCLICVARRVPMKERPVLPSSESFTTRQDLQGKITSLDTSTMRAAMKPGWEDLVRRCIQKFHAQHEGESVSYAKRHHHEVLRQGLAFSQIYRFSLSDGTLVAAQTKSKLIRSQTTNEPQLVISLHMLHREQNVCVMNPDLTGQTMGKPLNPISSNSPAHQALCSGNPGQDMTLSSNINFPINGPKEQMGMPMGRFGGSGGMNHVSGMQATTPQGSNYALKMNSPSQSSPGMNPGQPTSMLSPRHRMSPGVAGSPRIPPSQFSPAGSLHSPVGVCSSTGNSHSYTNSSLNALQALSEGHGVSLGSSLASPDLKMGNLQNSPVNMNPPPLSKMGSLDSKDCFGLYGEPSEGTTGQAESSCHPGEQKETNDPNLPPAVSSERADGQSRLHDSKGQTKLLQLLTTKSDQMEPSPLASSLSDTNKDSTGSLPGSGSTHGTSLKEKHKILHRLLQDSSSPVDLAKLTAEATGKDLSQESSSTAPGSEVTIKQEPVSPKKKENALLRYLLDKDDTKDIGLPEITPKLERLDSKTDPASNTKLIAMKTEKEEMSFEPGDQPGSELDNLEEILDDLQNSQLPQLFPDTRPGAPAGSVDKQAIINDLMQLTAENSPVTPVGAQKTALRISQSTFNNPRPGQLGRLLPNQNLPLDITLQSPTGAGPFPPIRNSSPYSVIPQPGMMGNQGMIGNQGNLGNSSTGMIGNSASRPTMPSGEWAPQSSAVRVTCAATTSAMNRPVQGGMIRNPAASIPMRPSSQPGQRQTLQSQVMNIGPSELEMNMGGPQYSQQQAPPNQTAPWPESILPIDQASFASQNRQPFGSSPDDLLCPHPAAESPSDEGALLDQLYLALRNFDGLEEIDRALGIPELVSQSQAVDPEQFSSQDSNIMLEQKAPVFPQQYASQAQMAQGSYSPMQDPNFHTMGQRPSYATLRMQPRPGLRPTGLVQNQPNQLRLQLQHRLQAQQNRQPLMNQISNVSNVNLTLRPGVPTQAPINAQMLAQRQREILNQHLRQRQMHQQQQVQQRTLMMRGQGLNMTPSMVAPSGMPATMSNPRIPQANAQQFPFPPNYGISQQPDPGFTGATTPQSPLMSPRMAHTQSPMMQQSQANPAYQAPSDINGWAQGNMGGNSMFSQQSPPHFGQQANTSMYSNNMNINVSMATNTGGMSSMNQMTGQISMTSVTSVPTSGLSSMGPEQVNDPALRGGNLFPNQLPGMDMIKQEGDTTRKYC
Chain of Nuclear receptor subfamily 5 group A member 2 (Homo sapiens) (O00482 whole entry, looked up): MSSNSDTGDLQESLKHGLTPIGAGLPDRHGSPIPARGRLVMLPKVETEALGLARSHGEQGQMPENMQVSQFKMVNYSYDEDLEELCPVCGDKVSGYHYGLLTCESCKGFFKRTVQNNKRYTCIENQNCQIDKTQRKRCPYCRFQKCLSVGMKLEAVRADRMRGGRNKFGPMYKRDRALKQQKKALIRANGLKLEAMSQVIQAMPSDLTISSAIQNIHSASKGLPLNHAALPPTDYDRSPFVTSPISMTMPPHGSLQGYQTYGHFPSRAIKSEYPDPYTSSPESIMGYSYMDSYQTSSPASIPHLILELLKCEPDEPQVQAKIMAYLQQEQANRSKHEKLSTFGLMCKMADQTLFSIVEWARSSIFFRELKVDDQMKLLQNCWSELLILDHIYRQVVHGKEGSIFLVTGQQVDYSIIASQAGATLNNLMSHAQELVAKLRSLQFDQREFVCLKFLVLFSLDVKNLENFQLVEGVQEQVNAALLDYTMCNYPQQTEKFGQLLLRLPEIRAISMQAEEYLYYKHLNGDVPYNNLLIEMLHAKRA

## COc1ccc(-c2noc(CCC(=O)NCCCN3CCC(Cc4ccccc4)CC3)n2)cc1
[1]
  inhibition: -0.27%
[2]
  inhibition: 10.7%
[3]
  inhibition: -4.69%
[4]
  inhibition: 15.6%

## O=C(Cc1ccc(Cl)cc1)c1c[nH]c(C(=O)NCc2cccnc2)c1
[1]
  inhibition: 95.9% (active)
[2]
  inhibition: 56% (active)
[3]
  inhibition: 93.5% (active)
[4]
  inhibition: 95.2% (active)

## CCCCCCCCCCCCCCCC[n+]1ccccc1
[1]
  inhibition: 16.6%
[2]
  inhibition: 25.1%
[5]
  inhibition: 23.1% and 10.5%
[6]
  inhibition: 47.2% (active) and 54.5% (active)
[7]
  inhibition: 57.7% (active) and 48.1% (active)
[8]
  inhibition: 52.6% (active) and 48.9% (active)
[3]
  inhibition: 13.5%
[4]
  inhibition: -2.51%

## Cc1ccc(-n2nnnc2Sc2ccc(S(=O)(=O)NCCN(C)C)cc2[N+](=O)[O-])cc1
[1]
  inhibition: 33.8%
[2]
  inhibition: 35.9% (active)
[3]
  inhibition: 18.6%
[4]
  inhibition: 31.4%

## CC(C)(C)C(=O)Nc1ccc(C(=O)N/N=C/c2ccccc2OC(=O)c2ccc(Cl)cc2)cc1
[1]
  inhibition: 27.4%
[2]
  inhibition: 7.22%
[3]
  inhibition: 6.84%
[4]
  inhibition: 35.1%

## COc1cccc(F)c1C(C[N+](=O)[O-])c1c(N)n(C)c(=O)n(C)c1=O (stereo not given)
[1]
  inhibition: 42.5%
[2]
  inhibition: 24.4%
[3]
  inhibition: 14.7%
[4]
  inhibition: 28.2%

## O=C(Nc1ccc(OCC(=O)N2CCOCC2)cc1)c1cncc(Br)c1
[1]
  inhibition: 29.6%
[2]
  inhibition: 23%
[3]
  inhibition: 3.8%
[4]
  inhibition: 26.1%

## CCOC(=O)c1c(C)nn(-c2ccc(NC(=O)/C=C/C(=O)O)cc2)c1C
[1]
  inhibition: 10.7%
[2]
  inhibition: -2.88%
[3]
  inhibition: 8.16%
[4]
  inhibition: 62.7% (active)

## CC(C)(C)c1ccc(-c2noc(CCC(=O)Nc3cccnc3)n2)cc1
[1]
  inhibition: 41%
[2]
  inhibition: 25.7%
[3]
  inhibition: 67.8% (active)
[4]
  inhibition: 80.8% (active)

## O=C(c1ccc(F)cc1)C(CN1CCOCC1)c1ccccc1 (stereo not given)
[1]
  inhibition: 44.1% (active)
[2]
  inhibition: 55.9% (active)
[3]
  inhibition: 35%
[4]
  inhibition: 82.6% (active)

## COc1ccc(C(=O)Nc2ccc(C)cn2)c(OC)c1
[1]
  inhibition: -0.48%
[2]
  inhibition: -4.91%
[3]
  inhibition: 23.7%
[4]
  inhibition: 49.8% (active)

## CCc1ccc(/C=C/C(=O)c2c(C)cc(C)[nH]c2=O)cc1
[1]
  inhibition: 55.5% (active)
[2]
  inhibition: 50.1% (active)
[3]
  inhibition: 17.5%
[4]
  inhibition: 40.1%

## Cc1ccc(-n2c(-c3ccc(Cl)cc3)c[n+]3c2CCC3)cc1
[1]
  inhibition: 16.1%
[2]
  inhibition: 21.9%
[3]
  inhibition: 13.4%
[4]
  inhibition: 18.6%

## Cc1nnnn1/C(=C\c1ccccc1)C(=O)OCC(=O)N1CC2(C)CC1CC(C)(C)C2 (stereo not given)
[9]
  inhibition: 39% (active)
[10]
  inhibition: 16.1%
[1]
  inhibition: 22.4%
[2]
  inhibition: 44% (active)

## CCCC(C)NC(=O)C1c2ccccc2Oc2ccccc21 (stereo not given)
[11]
  inhibition: -0.82%
[12]
  inhibition: -7.9%

## Cc1ccc(C)c(N2CCN(C(=O)CCCCCn3c(=S)[nH]c4ccc(N5CCOCC5)cc4c3=O)CC2)c1
[1]
  inhibition: 60.6% (active)
[2]
  inhibition: 73.1% (active)
[3]
  inhibition: 69.7% (active)
[4]
  inhibition: 60.8% (active)
[13]
  inhibition: 15% (active)
[14]
  inhibition: 90% (active)

## COc1ccc(N2CCN(C(=O)c3oc4ccccc4c3NC(=O)CCc3cc(OC)no3)CC2)cc1
[11]
  inhibition: 1.78%
[12]
  inhibition: -3.04%

## CS(=O)(=O)c1ccc(NC(=O)CCN2C(=O)C3CCCCC3C2=O)cc1 (stereo not given)
[11]
  inhibition: -9.83%
[12]
  inhibition: -10.5%

## Cc1cc(C)cc(OCC(=O)NCC2CCCO2)c1 (stereo not given)
[1]
  inhibition: 18.4%
[2]
  inhibition: -9.18%
[3]
  inhibition: -1.96%
[4]
  inhibition: 28.9%

## CCN(c1cccc(C)c1)c1ncnc2nc[nH]c12
[1]
  inhibition: 35.9%
[2]
  inhibition: 21.8%
[3]
  inhibition: -7.68%
[4]
  inhibition: 28.4%

## COc1ccc(OC)c(S(=O)(=O)N2CCN(c3ccccc3)CC2)c1
[11]
  inhibition: -2.63%
[12]
  inhibition: -1.07%

## CCOC1(OCC)OC(c2ccccc2)=C(C#N)C(C=Cc2ccccc2)C1(OCC)OCC (stereo not given)
[11]
  inhibition: 0.8%
[12]
  inhibition: 4.67%

## COc1cccc(C(C(=O)NC2CCCC2)N(C(=O)c2ccco2)c2ccc(C(C)=O)cc2)c1OC (stereo not given)
[11]
  inhibition: -0.53%
[12]
  inhibition: -9.34%

## Cc1cc2nccc(-c3ccncc3)n2n1
[1]
  inhibition: 38.2%
[2]
  inhibition: 22.4%
[3]
  inhibition: 3.85%
[4]
  inhibition: 33.4%

## COc1cccc(N2CC(NS(=O)(=O)c3cccnc3)CC2=O)c1 (stereo not given)
[11]
  inhibition: -40.7%
[12]
  inhibition: -8.11%

## CCOc1ccc(CC(=O)Nc2ccc(NC(=O)c3ccco3)cc2)cc1OCC
[1]
  inhibition: 64% (active)
[2]
  inhibition: -14.3%
[3]
  inhibition: 7.03%
[4]
  inhibition: 41.9%

## Brc1ccc2ncnc(NCc3ccco3)c2c1
[11]
  inhibition: 32.1%
[12]
  inhibition: 31.2% (active)

## Cc1ccc2oc(C(=O)NC3CCS(=O)(=O)C3)cc(=O)c2c1 (stereo not given)
[11]
  inhibition: -6.08%
[12]
  inhibition: -12.1%

## CCOC(=O)N1CCC(Nc2ncnc3c2cnn3-c2ccc(C)cc2C)CC1
[11]
  inhibition: -5.68%
[12]
  inhibition: 29% (active)

## Cc1nnc(N2CCN(Cc3ccccc3)CC2)[nH]c1=O
[11]
  inhibition: -4.97%
[12]
  inhibition: -7.63%

## O=C(/C=C/c1ccccc1)CC(O)(c1ccccc1)C(F)(F)C(F)F (stereo not given)
[1]
  inhibition: 11%
[2]
  inhibition: 4.32%
[3]
  inhibition: 7.22%
[4]
  inhibition: 19.9%

## CC(=O)Nc1cccc(C(=O)Nc2ccc(S(=O)(=O)NC3=NCCCCC3)cc2)c1
[11]
  inhibition: -23%
[12]
  inhibition: -8.18%

## Cc1nc([N+](=O)[O-])c(Sc2nc3ccccc3[nH]2)n1Cc1ccccc1
[1]
  inhibition: 16.1%
[2]
  inhibition: 6.02%
[3]
  inhibition: -3.82%
[4]
  inhibition: 32.5%

## CN(C)CCNC(=O)c1cccc2nc3c(ccc4ccccc43)nc12
[11]
  inhibition: 30.5%
[12]
  inhibition: 40.4% (active)

## Cc1c(/C(O)=C2\C(=O)C(=O)N(CCN(C)C)C2c2ccccc2)cnn1-c1ccccc1 (stereo not given)
[1]
  inhibition: 15.8%
[2]
  inhibition: -3.19%
[3]
  inhibition: -15.3%
[4]
  inhibition: 10.1%

## CCCCCCCN(c1ccccc1)[C@@H]1C[C@H]2CCCC(=O)N3CC[C@@H](C1)[C@@H]23
[1]
  inhibition: 6.93%
[2]
  inhibition: 30.5% (active)
[3]
  inhibition: 25%
[4]
  inhibition: 35%

## COc1ccc(C[C@H]2COC(=O)[C@@H]2Cc2ccc(OC3OC(CO)C(O)C(O)C3O)c(OC)c2)cc1OC (stereo not given in full)
[11]
  inhibition: 9.39%
[12]
  inhibition: 31% (active)

## CC(C)Oc1ccc(C(=O)Nc2nc3ccccc3[nH]2)cc1
[11]
  inhibition: -74.9%
[12]
  inhibition: -39.4%

## O=C(Nc1ccc(Oc2ccccc2)cc1)c1csc([C@@H]2O[C@H](CO)[C@@H](O)[C@H]2O)n1
[11]
  inhibition: -12.9%
[12]
  inhibition: 19.7%

## O=C(Nc1ccccc1)NN(C(=O)CCl)c1ccccc1
[1]
  inhibition: -0.31%
[2]
  inhibition: 13.4%
[3]
  inhibition: 32.9%
[4]
  inhibition: 56.9% (active)

## CCNc1nc2c(c(=O)n(C)c(=O)n2C)n1Cc1ccc(Cl)cc1
[11]
  inhibition: -0.87%
[12]
  inhibition: 23.4%

## COc1ccc(C(=O)Cn2c(Br)nc3c2c(=O)n(C)c(=O)n3C)cc1
[11]
  inhibition: -2.41%
[12]
  inhibition: 11.5%

## COCCOc1ccc(C(F)(F)F)cc1NC(=O)c1ccc(C(F)(F)F)cc1
[11]
  inhibition: 6.49%
[12]
  inhibition: 3.69%
